# Assay results reported in ChEMBL document CHEMBL3433997, “St. Jude Leishmania screening dataset” (2016).
# What was measured:
# Format in all cases: functional
# [1] = target: Solute carrier family 2, facilitated glucose transporter member 1 (Homo sapiens) (UniProt P11166); assay: ST_JUDE_LEISH: Cytotoxicity at 2uM final concentration against transgenic Leishmania Mexicana promastigotes LmGLUT1 that are glucose transport deficient and complemented with the human glucose transporter GLUT1. Activity is measured by DNA content using SYBR green in vitro
# Chain of Solute carrier family 2, facilitated glucose transporter member 1 (Homo sapiens) (P11166 whole entry): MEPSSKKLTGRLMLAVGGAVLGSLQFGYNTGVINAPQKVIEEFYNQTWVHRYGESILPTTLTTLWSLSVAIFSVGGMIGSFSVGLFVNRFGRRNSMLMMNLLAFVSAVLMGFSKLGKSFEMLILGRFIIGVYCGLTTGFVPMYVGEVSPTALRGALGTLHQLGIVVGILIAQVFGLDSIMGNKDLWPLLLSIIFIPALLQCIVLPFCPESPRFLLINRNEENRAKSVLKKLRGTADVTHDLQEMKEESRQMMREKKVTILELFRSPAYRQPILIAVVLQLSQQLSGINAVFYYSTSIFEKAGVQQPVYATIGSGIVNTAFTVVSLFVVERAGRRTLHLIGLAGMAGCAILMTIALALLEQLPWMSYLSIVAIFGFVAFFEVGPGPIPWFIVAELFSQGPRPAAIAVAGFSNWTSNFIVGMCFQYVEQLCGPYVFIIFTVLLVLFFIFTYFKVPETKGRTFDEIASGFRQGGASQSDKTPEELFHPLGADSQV
# [2] = target: Hexose transporter 1 (Plasmodium falciparum) (UniProt O97467); assay: ST_JUDE_LEISH: Cytotoxicity at 2uM final concentration against transgenic Leishmania Mexicana promastigotes LmPfHT that are glucose transport deficient and complemented with the Plasmodium falciparum hexose transporter. Activity is measured by DNA content using SYBR green in vitro
# [3] = target: Glucose transporter (Leishmania mexicana) (UniProt O61059); assay: ST_JUDE_LEISH: Cytotoxicity at 2uM final concentration against transgenic Leishmania Mexicana promastigotes LmGT2 that are glucose transport deficient and complemented with the L. Mexicana glucose transporter 2. Activity is measured by DNA content using SYBR green in vitro
smiles,measurement,setting,value
COc1ccccc1CNC(=O)c1ccc(N2CCN(c3ccncc3)CC2)cn1,inhibition,[1],7.32%
same,inhibition,[2],2.84%
same,inhibition,[3],1.11%
CN1C(=CC(=O)NC(=O)c2ccccc2)C(C)(C)c2ccccc21,inhibition,[1],0.52%
same,inhibition,[2],0.41%
same,inhibition,[3],0.4%
COc1cc(C2C(Oc3ccccc3)C(=O)N2Cc2ccc(F)cc2)cc(OC)c1OC (centres undefined),inhibition,[1],3.73%
same,inhibition,[2],3.29%
same,inhibition,[3],2.56%
CCN(CC)CCN(Cc1ccc(-c2ccc(C(F)(F)F)cc2)cc1)C(=O)Cn1c(SCc2ccc(F)cc2)nc(=O)c2sccc21,inhibition,[1],5.28%
same,inhibition,[2],2.81%
same,inhibition,[3],4.07%
Cc1cc2ncn(-c3nccc(NCc4cccnc4)n3)c2cc1C,inhibition,[1],4.32%
same,inhibition,[2],4.68%
same,inhibition,[3],2.17%
COC(=O)c1c(NC(=O)c2cccc(C(F)(F)F)c2)sc2c1CCN(Cc1ccccc1)C2,inhibition,[1],1.14%
same,inhibition,[2],5%
same,inhibition,[3],-1.31%
NC1=NC2(CCCCC2)N(Cc2ccc(Cl)c(Cl)c2)C(N)=N1,inhibition,[1],-1.03%
same,inhibition,[2],-0.28%
same,inhibition,[3],-0.42%
COc1ccc(CNCCc2cccs2)cc1-c1ccc(OC)c(S(=O)(=O)NCCN2CCCC2)c1,inhibition,[1],3.2%
same,inhibition,[2],1.85%
same,inhibition,[3],3.49%
Cc1nc(-c2nc(N3CCC(O)CC3)ncc2-c2ccsc2)sc1C,inhibition,[1],-1.86%
same,inhibition,[2],-1.39%
same,inhibition,[3],0.38%
COc1ccccc1Cn1ccnc1SCC(=O)Nc1cc(C(F)(F)F)ccc1Cl,inhibition,[1],-2.21%
same,inhibition,[2],-2.15%
same,inhibition,[3],-1.55%
O=C1C(c2ccccc2)=C(Nc2cccc(OC(F)(F)C(F)F)c2)c2ccccc21,inhibition,[1],5.8%
same,inhibition,[2],4.03%
same,inhibition,[3],1.33%
O=C(NCC1CCC(C(=O)NCc2cccc3ccccc23)CC1)c1ccc(O)c(-c2ccc(Cl)c(Cl)c2)c1 (centres undefined),inhibition,[1],5.23%
same,inhibition,[2],3.37%
same,inhibition,[3],4.73%
O=C(Nc1ccc2c(c1)OCO2)c1cc(-c2cccnc2)cnc1NCc1ccc2c(c1)OCO2,inhibition,[1],0.99%
same,inhibition,[2],0.19%
same,inhibition,[3],2.1%
Clc1ccccc1C=NN=c1cc[nH]c2ccccc12,inhibition,[1],3.99%
same,inhibition,[2],5.58%
same,inhibition,[3],5.41%
CC(=O)Oc1c(Cl)c(C)nc(C)c1-c1ccc(Oc2ccc(Cl)cc2)cc1,inhibition,[1],9.11%
same,inhibition,[2],9.67%
same,inhibition,[3],4.45%
NCc1cccc(-c2ccc(CNC3CCN(Cc4ccccc4)CC3)cc2)c1,inhibition,[1],6.37%
same,inhibition,[2],2.02%
same,inhibition,[3],-1.34%
FC(F)c1nc2ccccc2n1-c1nc(N2CCOCC2)nc(N2CCOCC2)n1,inhibition,[1],2.11%
same,inhibition,[2],2.9%
same,inhibition,[3],3.12%
Cc1cc(=O)c(-c2ccc(Oc3cccc(OC(F)(F)F)c3)cc2)c(C)[nH]1,inhibition,[1],1.89%
same,inhibition,[2],1.17%
same,inhibition,[3],-1.14%
CN(C)C1CCN(Cc2ccc(N3CCN(Cc4cccc5[nH]ccc45)CC3)nc2)CC1,inhibition,[1],2.41%
same,inhibition,[2],1.46%
same,inhibition,[3],2.99%
O=C(C=Cc1cccs1)Nc1ccc(-c2nc3ccccc3[nH]2)cc1,inhibition,[1],1.65%
same,inhibition,[2],0.72%
same,inhibition,[3],3.04%
COc1ccc(NC(=O)[C@H](Cc2ccccc2)Nc2cc(C)nc(NCCc3ccccc3)n2)cc1,inhibition,[1],5.74%
same,inhibition,[2],6.29%
same,inhibition,[3],5.16%
CN(C)Cc1ccc2cc(NC(=O)c3ccc(-c4ccc(Cl)cc4)cc3)ccc2n1,inhibition,[1],2.13%
same,inhibition,[2],1.6%
same,inhibition,[3],2.79%
CCOc1ccc(C2CCN(CCCCNC(=O)c3ccc(NC(=O)c4ccc(Cl)cc4)cc3)CC2)c(CC)c1,inhibition,[1],0.2%
same,inhibition,[2],-0.09%
same,inhibition,[3],-0.33%
O=C(CCCCCNC(=O)c1ccc(O)c(-c2ccc(Cl)c(Cl)c2)c1)NCCN1CCCCC1,inhibition,[1],2.71%
same,inhibition,[2],2.46%
same,inhibition,[3],3.45%
CC(O)C1CCCCN1C(=O)c1cccc(-c2ccc(-c3nc4cc(F)ccc4[nH]3)cc2)c1 (centres undefined),inhibition,[1],2.72%
same,inhibition,[2],5.12%
same,inhibition,[3],4.37%
Cc1ccc(C(C)C)c(Oc2cnc(NC(CO)c3ccccc3)nc2N)c1 (centres undefined),inhibition,[1],9.07%
same,inhibition,[2],8.83%
same,inhibition,[3],8.45%
Clc1ccc(OCCC2CCN(CCCCCCN3CCCCC3)CC2)cc1Cl,inhibition,[1],10.8%
same,inhibition,[2],4.99%
same,inhibition,[3],17%
CCc1cn2c3c(cc(C(=O)N[C@@H](Cc4ccccc4)[C@H](O)CNC(C)C)cc13)N(C)S(=O)(=O)C2,inhibition,[1],-2.02%
same,inhibition,[2],-1.87%
same,inhibition,[3],0.06%
CCCSc1nc2c(c(=O)n1Cc1ccco1)C1(CCCCC1)Cc1ccccc1-2,inhibition,[1],1.22%
same,inhibition,[2],1.9%
same,inhibition,[3],1.88%
CC(C)c1ccc(S(=O)(=O)N(c2ccc3c(c2)OCO3)C2CCN(Cc3ccccc3)C2)cc1 (centres undefined),inhibition,[1],-0.01%
same,inhibition,[2],-0.17%
same,inhibition,[3],0.98%
CN1CCCN(Cc2ccc(-c3ccc(NC(=O)c4cccc(C#N)c4)cc3)cc2)CC1,inhibition,[1],2.3%
same,inhibition,[2],0.34%
same,inhibition,[3],0.78%
CCC(=O)Nc1ccc(Nc2nc(C)cc(N3CCCC3)n2)cc1,inhibition,[1],3.46%
same,inhibition,[2],12.4%
same,inhibition,[3],2.39%
Oc1ccc(-c2ccccc2)cc1CN1CCCCC1,inhibition,[1],4.4%
same,inhibition,[2],5.51%
same,inhibition,[3],-0.56%
CC(=O)N1Cc2ccccc2C1=O,inhibition,[1],2.88%
same,inhibition,[2],3.51%
same,inhibition,[3],2.11%
CC(C)Nc1ccc(Nc2ccnc3cc4ccccc4cc23)cc1,inhibition,[1],1.19%
same,inhibition,[2],4.38%
same,inhibition,[3],0.5%
Cc1ccc(OCC2CCN(c3ncc(C(=O)NCCCN4CCCC4=O)cc3Cl)CC2)cc1,inhibition,[1],1.15%
same,inhibition,[2],-1.22%
same,inhibition,[3],0.72%
CCCCCOc1ccc(C=NNc2nc(O)cc(-c3ccccc3)n2)cc1,inhibition,[1],2.62%
same,inhibition,[2],2.5%
same,inhibition,[3],1.79%
COc1ccc(-n2nc(C(=O)NCCC3=CCCCC3)c3ccccc3c2=O)cc1,inhibition,[1],0.62%
same,inhibition,[2],-0.88%
same,inhibition,[3],-0.39%
